Compound activity as filed in PubChem.
SENP8 block-1 – inhibitors of human SENP8 protease | Q96LD8 | 0.64% of 360,000 active | inhibition, % at 20 µM | recombinant SENP8, Nedd8 substrate fluorescence | AID 602440; in the data active = inhibition mostly above about 40%, no sharp cut-off; inactive = mostly below about 27%
TRAIL sens C8 – caspase-8 TRAIL sensitization | 1% of 360,000 active | AID 624354 | inhibition (viability loss, TRAIL sensitization), % at 10 µM | NB7+C8 cells + TRAIL, ATPlite viability luminescence;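 active = compounds causing at least 50% loss of cell viability in the single-dose screen, relative to plate controls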
PPC-1+TRAIL kill – kills PPC-1 cancer cells in the presence of TRAIL | PPC-1 cells + TRAIL, ATPLite viability luminescence | cell killing (% activity), % at 4 µM or 5 µM | AID 1443 | 0.41% of 220,000 active;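 active = cell killing above 50% in the first pass at 4 µM, then a duplicate retest at 5 µM averaging 50% or more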
SENP7 inh – SENP7 protease inhibition; Q9BQF6; recombinant SENP7, Z-RLRGG-aminoluciferin luminescence, 40 min; inhibition, % at 5 µM; 1.5% of 330,000 active; AID 434973;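 active = inhibition above about 50% at the single test dose, limit read from the data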
SENP6 block – inhibitors of human SENP6 protease; 1.8% of 330,000 active; inhibition, % at 10 µM; Recombinant SENP6 catalytic domain, aminoluciferin luminescence; AID 2599;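 active = inhibition above about 50% at the single tested dose, limit read from the data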
Target sequence (Q9GZR1 628-1112 limits assumed): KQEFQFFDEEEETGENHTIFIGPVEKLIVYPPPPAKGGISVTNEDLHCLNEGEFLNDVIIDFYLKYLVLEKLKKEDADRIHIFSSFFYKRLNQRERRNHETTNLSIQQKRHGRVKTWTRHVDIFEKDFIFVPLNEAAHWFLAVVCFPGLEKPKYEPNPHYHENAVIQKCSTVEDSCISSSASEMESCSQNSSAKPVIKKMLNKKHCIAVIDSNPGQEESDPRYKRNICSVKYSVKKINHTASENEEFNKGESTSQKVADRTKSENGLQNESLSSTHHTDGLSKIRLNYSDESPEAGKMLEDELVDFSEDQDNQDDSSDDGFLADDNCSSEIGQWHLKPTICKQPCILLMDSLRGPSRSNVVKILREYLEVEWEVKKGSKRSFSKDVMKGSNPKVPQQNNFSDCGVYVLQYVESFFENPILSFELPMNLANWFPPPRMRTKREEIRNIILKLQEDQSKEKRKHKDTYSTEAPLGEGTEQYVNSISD
SENP8 block-2 – blocks the human protease SENP8. Q96LD8. purified SENP8, Z-RLRGG-aminoluciferin cleavage, luminescence. inhibition, % at 10 µM. 1.2% of 330,000 active. AID 2540; in the data active = inhibition above about 50%
SENP8 confirm – confirmation of human SENP8 protease inhibitors; shares compounds with SENP7 inh; Recombinant SENP8, Z-RLRGG-aminoluciferin luminescence, 60 min; inhibition, % at 12.5 µM; 40% of 6,200 active;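 active = mean inhibition across replicates above about 50%, limit read from the data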
SENP6 confirm – human SENP6 inhibition, confirmed | shares compounds with SENP7 inh | recombinant SENP6, Z-RLRGG-aminoluciferin luminescence | inhibition, % at 12.5 µM | 58% of 6,200 active
SENP7 confirm – human SENP7 inhibition, confirmed; shares compounds with SENP7 inh; 69% of 6,200 active; AID 488917; inhibition, % at 12.5 µM; recombinant SENP7, Z-RLRGG-aminoluciferin luminescence, 40 min
Casp3 SENP sel – caspase-3 inhibition (SENP selectivity assay); shares compounds with SENP7 inh; 60% of 6,200 active; inhibition, % at 12.5 µM; purified caspase-3, Z-DEVD-aminoluciferin luminescence, 60 min;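 active = mean inhibition above about 50%, limit read from the data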
Target sequence (P42574 28-227 limits assumed): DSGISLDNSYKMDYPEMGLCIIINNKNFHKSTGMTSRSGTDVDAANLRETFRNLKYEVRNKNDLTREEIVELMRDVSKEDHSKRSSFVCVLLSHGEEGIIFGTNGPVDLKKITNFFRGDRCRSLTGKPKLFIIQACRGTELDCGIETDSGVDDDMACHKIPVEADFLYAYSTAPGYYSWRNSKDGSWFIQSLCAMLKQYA
SENP luc ctr – interferes with luciferase luminescence in SENP counter-screen. shares compounds with SENP7 inh. Pre-incubated SENP8/Z-RLRGG-aminoluciferin, luciferase luminescence interference. inhibition, % at 12.5 µM. 39% of 6,200 active;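 active = mean inhibition above about 50% when retested at one dose, limit read from the data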
Each line names hits and unclear results; the compound was inactive in the other large screens (follow-up assays come after a bar, where shown). An excerpt weighted towards active compounds, which were near 3% of everything screened.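 The calls were made as follows, unless noted: active = mean inhibition above about 50% in the one-dose retest (limit read from the data); inactive = the rest.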

Cc1cc2ncn(S(=O)(=O)c3ccc(S(=O)(=O)N4CCCCCC4)cc3)c2cc1C	SENP7 inh 67.5 (no result: PPC-1+TRAIL kill) | SENP8 confirm inactive | SENP6 confirm inactive | SENP7 confirm inactive | Casp3 SENP sel inactive | SENP luc ctr inactive
COc1cccc(-c2c(-c3cc(OC)cc(OC)c3)n(C)c3ccc(-c4cccc5[nH]ccc45)cc23)c1	none (no result: PPC-1+TRAIL kill)
Cc1ccc(N2CCN(C(=O)c3nn(C)c4c3CS(=O)(=O)c3ccccc3-4)CC2)c(C)c1	none (no result: PPC-1+TRAIL kill)
COc1cc(S(=O)(=O)NCc2ccccc2)ccc1Br	none
CC1(C(=O)NCc2ccc(Cl)c(Cl)c2)Oc2cccnc2NC1=O (stereo not drawn)	none
Nc1ccccc1-c1nnc(-c2ccc(-c3ccccc3)cc2)o1	SENP7 inh 96.2, SENP8 block-2 76.8 | SENP8 confirm inactive | SENP6 confirm inactive | SENP7 confirm inactive | Casp3 SENP sel 51.1 | SENP luc ctr inactive
Clc1cccc(-c2nnc(-c3ccccc3)o2)c1	SENP7 inh 93.9, SENP6 block 95.0, SENP8 block-2 91.8 | SENP8 confirm 93.2 | SENP6 confirm 96.6 | SENP7 confirm 101.5 | Casp3 SENP sel 94.0 | SENP luc ctr 94.5
O=C(CCC(=O)OCCCC(F)(F)C(F)(F)F)Nc1ccccc1	SENP7 inh 99 | SENP8 confirm inactive | SENP6 confirm inactive | SENP7 confirm inactive | Casp3 SENP sel inactive | SENP luc ctr inactive
CC(=O)Nc1ccc(S(=O)(=O)c2ccnc3cc(Cl)ccc23)cc1	none (no result: PPC-1+TRAIL kill, SENP7 inh, SENP6 block, SENP8 block-2)
O=S1(=O)CC(N2CCCCC2)CN1Cc1cn(Cc2ccc(C(F)(F)F)cc2)nn1 (stereo not drawn)	none (no result: PPC-1+TRAIL kill, SENP7 inh, SENP6 block, SENP8 block-2)
O=C(O)Cc1cccc(=O)c(O)c1C(=O)O	none (no result: PPC-1+TRAIL kill, SENP7 inh, SENP6 block, SENP8 block-2)
CC(=O)Nc1c(-c2ccccc2)c2cc(Br)ccc2[nH]c1=O	none (no result: PPC-1+TRAIL kill)
C=C1C(=O)N(C)CCC1C(CC)C(=O)OC (stereo not drawn)	none (no result: PPC-1+TRAIL kill, SENP7 inh, SENP6 block, SENP8 block-2)
Cc1cccc([C@@H]2[C@@H]3C(=O)N(Cc4ccccc4)C(=O)[C@@H]3[C@]3(CC(C)C)C(=O)N(c4cccc(F)c4)C(=O)N23)c1	none (no result: PPC-1+TRAIL kill)
CCCCOc1ccc(CCC(=O)N/N=C/c2ccco2)cc1	none
COc1cccc(C(NC(C)=O)c2nc(-c3cccc(C(C)C)c3)cs2)c1 (stereo not drawn)	none (no result: PPC-1+TRAIL kill, SENP7 inh, SENP6 block, SENP8 block-2)
COc1ccc(-c2noc(CCCC(=O)N3CCOCC3)n2)cc1	none
Cc1nc(NC(=O)c2ccccc2)sc1-c1csc(NCc2ccco2)n1	SENP7 inh 66, SENP6 block 60 | SENP8 confirm inactive | SENP6 confirm inactive | SENP7 confirm inactive | Casp3 SENP sel 67 | SENP luc ctr inactive
O=C(Cc1cccs1)NNC(=S)NCc1ccco1	none
Cc1cccc(Nc2nn3c(=O)c4ccccc4nc3s2)c1	none
COCCNC(=O)c1cccc(OC2CCN(C(C)COc3ccccc3)CC2)c1 (stereo not drawn)	none (no result: PPC-1+TRAIL kill)
Oc1ccc(N=Nc2ccc(Br)cc2)c(O)c1	SENP7 inh 89, SENP6 block 99, SENP8 block-2 96 | SENP8 confirm 93 | SENP6 confirm 93 | SENP7 confirm 98 | Casp3 SENP sel 72 | SENP luc ctr 82
COCC(C)NC(=O)c1noc2c1CCc1cc(OC)ccc1-2 (stereo not drawn)	SENP7 inh 51.6, SENP6 block 53.1 | SENP8 confirm inactive | SENP6 confirm inactive | SENP7 confirm 73.9 | Casp3 SENP sel 73.3 | SENP luc ctr 60.5
Cc1ccc(S(=O)(=O)c2c(C)cc(C)nc2Cl)cc1	SENP6 block 61.9 | SENP8 confirm inactive | SENP6 confirm inactive | SENP7 confirm inactive | Casp3 SENP sel inactive | SENP luc ctr inactive
Cc1cc(C)cc(N(CCC(=O)Nc2nnc(C)s2)S(=O)(=O)c2ccc(Cl)cc2)c1	none
C(=C\c1ccccc1)/C=N/N1CCN(c2ccccn2)CC1	SENP7 inh 56, SENP6 block 74 | SENP8 confirm inactive | SENP6 confirm 52 | SENP7 confirm inactive | Casp3 SENP sel 62 | SENP luc ctr inactive
Cc1ccccc1S(=O)(=O)NC(=O)C1(C)CCN1C(=O)CCc1ccc(Cl)cc1Cl (stereo not drawn)	none (no result: PPC-1+TRAIL kill, SENP7 inh, SENP6 block, SENP8 block-2)
CNC(=O)COC(=O)c1ccc(-c2nc3ccccc3s2)s1	PPC-1+TRAIL kill 66.3, SENP7 inh 97.2, SENP6 block 96.9, SENP8 block-2 92.8 | SENP8 confirm inactive | SENP6 confirm inactive | SENP7 confirm 50.6 | Casp3 SENP sel 51.9 | SENP luc ctr inactive
O=C(OC(C(=O)NC1CCCCC1)c1ccccc1F)c1ccco1 (stereo not drawn)	none (no result: PPC-1+TRAIL kill)
O=C(NC(=S)Nc1ccccc1C(=O)O)c1ccc2ccccc2c1	SENP6 block 67 | SENP8 confirm inactive | SENP6 confirm inactive | SENP7 confirm inactive | Casp3 SENP sel inactive | SENP luc ctr inactive
Cc1ccc(S(=O)(=O)CCSc2cccc(C(=O)Nc3ccccc3C(=O)O)c2)cc1	SENP6 block 88, SENP8 block-2 65 | SENP8 confirm inactive | SENP6 confirm 76 | SENP7 confirm 92 | Casp3 SENP sel 60 | SENP luc ctr 85
Cc1c(CNC2CCCC2)c(C(=O)O)c(C)n1Cc1ccccc1	none
O=C(Nc1nc2c(s1)CCCC2)c1ccc(Br)s1	SENP7 inh 52.9, SENP6 block 59.6 | SENP8 confirm inactive | SENP6 confirm inactive | SENP7 confirm 86.2 | Casp3 SENP sel inactive | SENP luc ctr inactive
S=C(Nc1ccc(Cl)cc1)c1nc2ccccc2s1	SENP7 inh 57 | SENP8 confirm inactive | SENP6 confirm inactive | SENP7 confirm inactive | Casp3 SENP sel inactive | SENP luc ctr inactive
CCN(CC)C(=O)Oc1ccc2c(=O)c(-c3ccccc3)coc2c1	SENP7 inh 70.6, SENP6 block 81.2, SENP8 block-2 53.5 | SENP8 confirm inactive | SENP6 confirm inactive | SENP7 confirm 54.2 | Casp3 SENP sel 57.3 | SENP luc ctr inactive
O=C(c1cc(-c2cccc(O)c2)on1)N1CCCC1	SENP6 block 50 (no result: PPC-1+TRAIL kill) | SENP8 confirm inactive | SENP6 confirm inactive | SENP7 confirm 78 | Casp3 SENP sel 70 | SENP luc ctr inactive
COc1ncccc1C(=O)N1CCCC(C(=O)c2cc(F)ccc2F)C1 (stereo not drawn)	none
CC(=O)N(Cc1cc2ccccc2[nH]c1=O)c1ccc(C)cc1	none (no result: PPC-1+TRAIL kill)
O=c1ccn([C@@H]2O[C@H](CNCc3ccc(-n4cccn4)cc3)[C@@H](O)[C@H]2O)c(=O)[nH]1	none (no result: PPC-1+TRAIL kill, SENP7 inh, SENP6 block, SENP8 block-2)
CCOC(=O)c1sc(NC(=O)Nc2ccccc2F)nc1C	TRAIL sens C8 76.9, PPC-1+TRAIL kill 53.7, SENP7 inh 92.8, SENP6 block 76.7, SENP8 block-2 66.6 | SENP8 confirm inactive | SENP6 confirm inactive | SENP7 confirm 62.0 | Casp3 SENP sel 61.8 | SENP luc ctr inactive
